From PubChem BioAssay
“And” between values parts separate entries of the source, which are not always exact repeats. Identical values can stand only once. The source made the active and inactive calls. Cut-off read from the data, not from the text of the source, unless noted: active = inhibition above about 80%; inactive = the rest.

Tests used:
[1] = compounds altering viability of human ES cells (AID 493140; call rule not given here;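 note: cells exposed to compounds for four days before counting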); conditions: human embryonic stem cell survival screen; stronger effect = higher value
[2] = P. berghei load reduction in hepatocytes – cell-based, HepG2, luciferase luminescence, HepG2 viability, primary screen (AID 624349; in the data active = parasite load remaining mostly below about 12%, no sharp cut-off; inactive = mostly above about 10%;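 note: 100% = mean of DMSO negative control wells on the same plate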); conditions: P. berghei liver stage in HepG2, luciferase luminescence, concentration not given here; parasite load remaining: stronger effect = lower value; viability: measured here: HepG2 viability without parasites
[3] = viability loss with induced miR-34 in A549 – imaging, A549 dox-inducible miR-34, nuclei and caspase counts, primary screen (AID 1347080;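 active = compounds whose cell count with miR-34 switched on is under 0.7 times the count with it off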); conditions: A549 miR-34 inducible, Hoechst nuclei count, 48 h
[4] = MELAS cybrid and Rieske KO viability enhancers – cell-based, MELAS cybrids, Rieske KO mouse fibroblasts, CellTiter-Glo, primary screen (AID 1508586;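 active = mean z-score across replicates of 1.96 or higher in either the MELAS or the Rieske mutant cell line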;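 note: z relative to plate mean and SD of compound and empty wells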); conditions: low glucose
[5] = growth inhibition, single agent or in combination, cell-based, chromothripsis tumors, cisplatin or BGB combos (AID 1671449); conditions: LFS_MB_P medulloblastoma cells;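 note: cells exposed for 96 hours; 0% = vehicle DMSO and 100% = killing by high DMSO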
[6] = growth inhibition, single agent and combos, cell-based, chromothripsis tumors, cisplatin or BGB combos (AID 1671450); conditions: HDN33 neuroblastoma cells, stronger effect = higher value;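 note: cells exposed to compound for four days; 0% = vehicle DMSO and 100% = cell killing by high DMSO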
[7] = growth inhibition, single agents and combos, ICB984, cell-based, cisplatin or BGB combos, synergistic combos for chromothripsis tumors (AID 1671451; call rule not given here;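 note: cells exposed for 96 hours before readout; 0% = vehicle DMSO and 100% = killing by high DMSO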); conditions: ICB984 medulloblastoma cells, drug combinations, stronger effect = higher value
[8] = growth inhibition, single agents and combos, LFS_MB_1R, cell-based, cisplatin or BGB combos, synergistic combos for chromothripsis tumors (AID 1671452); conditions: LFS_MB_1R medulloblastoma cells, stronger effect = higher value;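 note: cells exposed for 96 hours before readout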
[9] = growth inhibition, single agents and combos, HTB85, cell-based, BGB or cisplatin IC20 combos, synergistic combos for chromothripsis tumors (AID 1671453); conditions: HTB85 osteosarcoma cells, drug combinations, stronger effect = higher value;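 note: cells exposed for 96 hours before readout; 0% = vehicle DMSO and 100% = high DMSO killing control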
[10] = growth inhibition, single agents and combos, CRL2098, cell-based, BGB or cisplatin IC20 combos, synergistic combos for chromothripsis tumors (AID 1671454); conditions: CRL2098 osteosarcoma cells, drug combinations, stronger effect = higher value;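 note: cells exposed for 96 h before readout; 0% = vehicle DMSO and 100% = killing by high DMSO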
[11] = growth inhibition, single agents and combos, HD-MB03, cell-based, BGB or cisplatin IC20 combos, synergistic combos for chromothripsis tumors (AID 1671455; in the data active = inhibition above about 83%;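 note: 0% = vehicle DMSO and 100% = high DMSO as cytotoxic control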); conditions: HD-MB03 medulloblastoma cells, stronger effect = higher value
[12] = growth inhibition, single agents and combos, UWB1.289, cell-based, BGB or cisplatin combos, synergistic combos for chromothripsis tumors (AID 1671456); conditions: UWB1.289 ovarian carcinoma cells, stronger effect = higher value;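 note: cells exposed to compound for four days; 0% = vehicle DMSO and 100% = killing by high DMSO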
[13] = growth inhibition, single agents and combos, LFS_MB_2R, cell-based, cisplatin combos, synergistic combos for chromothripsis tumors (AID 1671457); conditions: LFS_MB_2R medulloblastoma cells, stronger effect = higher value;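 note: cells exposed to compound for four days before readout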
[14] = growth inhibition, MDA-MB-436, cell-based, BGB or cisplatin combos, synergistic combos for chromothripsis tumors (AID 1671458; call rule not given here;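 note: cells exposed for 96 hours; 0% = vehicle DMSO and 100% = killing by high DMSO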); conditions: MDA-MB-436 breast carcinoma growth inhibition, drug combinations, stronger effect = higher value
[15] = UWB1.289_BRCA1 ovarian cancer growth, cell-based, BGB or cisplatin combinations (AID 1671459); conditions: UWB1.289 BRCA1 ovarian carcinoma, drug combinations, stronger effect = higher value
[16] = drug combination toxicity in non-malignant astrocytes – cell-based, BGB or cisplatin IC20 combos, cytotoxicity control for chromothriptic childhood tumor combination screen (AID 1671460); conditions: Human astrocytes, viability inhibition, drug combinations, at 0.5 µM, stronger effect = higher value;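 note: cells exposed to compounds for 96 hours before viability readout; 0% = vehicle and 100% = killing control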
[17] = BT084 cell growth, single and combined drugs, ICGC_MB145, cisplatin and BGB IC40 combos (AID 1671461); conditions: BT084 medulloblastoma cells, drug combinations, stronger effect = higher value;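 note: cells exposed to drugs for 96 hours; 0% = vehicle DMSO and 100% = high DMSO full killing control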
[18] = RCMB18 cell growth, single agent and combined, cisplatin and BGB IC40 combos (AID 1671462); conditions: RCMB18 medulloblastoma cells, stronger effect = higher value;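 note: cells exposed to compound for four days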
[19] = CRL1545 cell growth, single agent and combined, cisplatin and BGB IC20 combos (AID 1671464); conditions: CRL1545 osteosarcoma cells, stronger effect = higher value;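 note: cells exposed to compound for 96 hours before readout; 0% = vehicle DMSO and 100% = high DMSO killing control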
[20] = stronger effect = lower value, cell number ratio, induced over uninduced
[21] = measured here: relative caspase fold change +Dox/-Dox
[22] = measured here: total cells with miR-34 induction, stronger effect = lower value
[23] = measured here: total cells without miR-34 induction
[24] = MELAS cybrid survival, CellTiter-Glo 48 h, stronger effect = higher value
[25] = Rieske KO mouse fibroblast survival, CellTiter-Glo 72 h
[26] = measured here: combination with BGB IC40, at 0.05 µM
[27] = measured here: with BGB IC20 combination, at 0.5 µM
[28] = measured here: with cisplatin IC20 combination, at 0.5 µM
[29] = measured here: combination with cisplatin, at 0.5 µM
[30] = measured here: combination with cisplatin, at 5 µM

C/C(=C(/CCO)SSCC1CCCO1)N(C=O)Cc1cnc(C)nc1N (configuration not stated)
survival [1]: 5.83 (inactive) | parasite load remaining [2]: 105% (inactive) | viability [2]: 73.2% | fold change [3, 20]: 0.933 (inactive) | fold change [3, 21]: 0.561 | cell count [3, 22]: 9240 | cell count [3, 23]: 9910 | z-score [4, 24]: 0.79 (inactive) | z-score [4, 25]: 0.563

CC(C)(C)NC[C@@H](O)COc1cccc2c1CCCC2=O
survival [1]: 6.25 (inactive) | parasite load remaining [2]: 94.5% (inactive) | viability [2]: 97% | fold change [3, 20]: 0.911 (inactive) | fold change [3, 21]: 1.14 | cell count [3, 22]: 9750 | cell count [3, 23]: 10700 | z-score [4, 24]: 0.547 (inactive) | z-score [4, 25]: 0.0254

O=c1[nH]cnc2c1ncn2C1OC(CO)C(O)C1O (configuration not stated)
fold change [3, 20]: 0.971 (inactive) | fold change [3, 21]: 0.634 | cell count [3, 22]: 8460 | cell count [3, 23]: 8710 | z-score [4, 24]: -0.214 (inactive) | z-score [4, 25]: -0.0718 | inhibition ([5]; at 0.5 µM, stronger effect = higher value): -10.7% (inactive) and -25.9% (inactive) | inhibition ([5]; measured here: combination with BGB IC20, at 0.005 µM): -29.2% and -10.3% | inhibition ([5]; measured here: combination with BGB IC40, at 0.005 µM): -37.9% and -36.7% | inhibition [5, 26]: -34.2% and -41.2% | inhibition ([5]; measured here: combination with cisplatin, at 0.5 µM, stronger effect = higher value): -24.2% and -36.9% | inhibition ([5]; measured here: combination with cisplatin, at 5 µM, stronger effect = higher value): -32.2% and -50.7% | inhibition ([6]; BGB combo, at 5 µM): -71.8% and -17.3% | inhibition ([6]; at 0.5 µM): -41% (inactive) and -8.53% (inactive) | inhibition ([6]; cisplatin combo, at 5 µM): -53.5% and 3.12% | inhibition [6, 27]: -43% and -17% | inhibition [6, 28]: -29.3% and -1.72% | inhibition ([6]; single agent, at 5 µM): -56.1% and -7.95% | inhibition ([7]; BGB IC20 combo, at 0.005 µM): -8.62% and -21.3% | inhibition ([7]; BGB IC40 combo, at 0.005 µM): -26.4% and -10.8% | inhibition ([7]; BGB IC40 combo, at 0.05 µM): -29.3% and -11.3% | inhibition ([7]; at 0.5 µM): -22.2% (inactive) and -24.4% (inactive) | inhibition ([7]; cisplatin combo, at 0.05 µM): -36% and -15.3% | inhibition ([7]; cisplatin combo, at 0.5 µM): -33.9% and -9.22% | inhibition ([7]; cisplatin combo, at 5 µM): -24.4% and -48% | inhibition ([7]; measured here: 5 uM single agent, at 5 µM): -3.92% and -14.5% | inhibition ([8]; at 0.5 µM): -44.3% (inactive) and -17.7% (inactive) | inhibition [8, 26]: -7.53% and -27.6% | inhibition [8, 29]: -65.5% and -12.7% | inhibition [8, 30]: -61.2% and -68.6% | inhibition ([9]; at 0.5 µM): -33.2% (inactive) and -8.83% (inactive) | inhibition ([9]; measured here: with BGB IC20, at 0.5 µM): -29.3% and -11.2% | inhibition ([9]; measured here: with BGB IC20, at 5 µM): -15.9% and -25.5% | inhibition ([9]; measured here: with cisplatin IC20, at 0.5 µM): -32% and -10.1% | inhibition ([9]; measured here: with cisplatin IC20, at 5 µM): -20.2% and -47.1% | inhibition ([9]; single agent, at 5 µM): -29.3% and -10.1% | inhibition ([10]; at 0.5 µM): -90% (inactive) and -56.6% (inactive) | inhibition ([10]; measured here: combination with BGB at IC20, at 0.5 µM): -87.4% and -18.5% | inhibition ([10]; measured here: combination with cisplatin at IC20, at 0.5 µM): -101% and -96.8% | inhibition ([11]; at 0.5 µM): -22.6% (inactive) and -12.7% (inactive) | inhibition ([11]; measured here: combo with BGB at IC20, at 0.5 µM): -22.7% and -11.5% | inhibition ([11]; measured here: combo with cisplatin at IC20, at 0.5 µM): -27.8% and -18.3% | inhibition ([12]; at 0.5 µM): -11.2% (inactive) and -3.6% (inactive) | inhibition ([12]; measured here: inhibition with BGB combination, at 0.05 µM): -39.3% and 0.127% | inhibition ([12]; measured here: inhibition with cisplatin combination, at 0.05 µM): -26% and -16.8% | inhibition ([13]; at 0.5 µM): -25.5% (inactive) and -18.4% (inactive) | inhibition [13, 29]: -31.3% and -25.6% | inhibition [13, 30]: -22.2% and -17.4% | inhibition ([14]; at 0.5 µM): -21.2% (inactive) and -4.5% (inactive) | inhibition ([14]; measured here: BGB combination, at 0.5 µM): -24.8% and -4.38% | inhibition ([14]; measured here: BGB combination, at 5 µM): -28.5% and -13.8% | inhibition ([14]; measured here: cisplatin combination, at 0.5 µM): -29.8% and -11.4% | inhibition ([14]; measured here: cisplatin combination, at 5 µM): -15.5% and -7.72% | inhibition ([15]; BGB combination, concentration series, at 5 µM): -23.4% and 11.7% | inhibition ([15]; at 0.5 µM): -19.3% (inactive) and -1.78% (inactive) | inhibition ([15]; cisplatin combination, concentration series, at 5 µM): -16.4% and -23.2% | inhibition [16]: 3.07% (inactive) and 14% (inactive) | inhibition ([16]; measured here: combo with BGB IC20): 13.9% and 6.47% | inhibition ([16]; measured here: combo with cisplatin IC20): -4.13% and 24.5% | inhibition ([17]; at 0.5 µM): -1.88% (inactive) and -23.7% (inactive) | inhibition ([17]; cisplatin combination, at 0.5 µM): -2.01% and -52.6% | inhibition ([17]; cisplatin combination, at 5 µM): -202% and -23.5% | inhibition ([17]; measured here: BGB IC40 combination 0.05 uM, at 0.05 µM): -22.8% and -31.6% | inhibition ([17]; single agent, at 5 µM): -16.1% and -9.19% | inhibition ([18]; at 0.5 µM): -14.6% (inactive) and -17.6% (inactive) | inhibition ([18]; cisplatin combo, at 5 µM): -27.4% and -4.56% | inhibition ([18]; measured here: BGB IC40 combination, at 0.05 µM): -8.27% and -1.88% | inhibition [18, 29]: -12.7% and -17.5% | inhibition ([18]; single agent, at 5 µM): -19.5% and -20.5% | inhibition ([19]; at 0.5 µM): -5.83% (inactive) and -5.48% (inactive) | inhibition [19, 27]: -50.4% and -16.7% | inhibition [19, 28]: 15.1% and -1.52% | inhibition ([19]; single agent, at 0.05 µM): -48.7% and 14.4% | inhibition ([19]; single agent, at 5 µM): -40.4%
